# PubChem BioAssay (NCI)
# Values joined by “and” are separate entries in the source; they are usually repeats but may differ in a detail not shown here. Equal values may be shown once. Compounds without any hit were thinned out: in the full panel of roughly 79,000, 15% have a hit. A structure can be active in one record and inactive in another. Active and inactive are the calls of the source. Cut-off read from the data, not from the text of the source: active = growth inhibition above about 70%; inactive = the rest.
# Test: NCI Yeast Anticancer Drug Screen. Data for the sgs1 mgt1 strain (AID 161);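 note: 0% = growth of cultures given vehicle only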
# Conditions: S. cerevisiae sgs1 mgt1 strain, at 50.0 µM, stronger effect = higher value
# Outline: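 Read-out: growth inhibition vs vehicle controls. Cells: mutant yeast strain deficient in DNA damage repair.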
row,SMILES,growth inhibition
1,Cc1cccc(Cc2ccccc2Cl)c1O,89.2% (active)
2,OC1CN(Cc2ccccc2)C[C@@H]1O (stereo not given in full),-4.5% (inactive)
3,BrC(c1cccc2ccccc12)c1cccc2ccccc12,94.8% (active)
4,COc1nc(NC2OC(CO)C(O)C(O)C2O)c(Cl)c(=O)n1C (stereo not given),87.3% (active)
5,O=S(=O)(CC(Cl)c1ccccc1)c1nc2ccccc2s1 (stereo not given),72.7% (active)
6,CCCCCCCCCCCCOS(=O)(=O)O,6.3% (inactive) and 97% (active) and 36.8% (inactive)
7,O=C(NNc1ccnc2cc(Cl)ccc12)/C(=C/c1ccc2c(c1)OCO2)NC(=O)c1ccccc1,86.8% (active)
8,O=C(CCN1CCN2c3ccccc3CCC2C1)c1ccc(F)cc1 (stereo not given),97.2% (active) and 89.7% (active)
9,CC1C[C@]2(C)C(=O)Nc3ccccc3[C@@H]2Nc2ccccc21 (stereo not given in full),93.2% (active)
10,Nc1nc(=S)c2ncn(C3OC(CO)C(O)C3O)c2[nH]1 (stereo not given),-3.7% (inactive) and -8.45% (inactive)
11,O=C(O)c1c2ccccc2nc2[nH]c(=O)[nH]c(=O)c12,-4.45% (inactive) and 24.3% (inactive)
12,N#Cc1c(/N=C/c2ccccc2Cl)sc2c1CCC2,12.1% (inactive)
13,CCC1=C(C)/C(=C/c2[nH]c(C)c(CC)c2C)N=C1C,76.2% (active) and 78.1% (active)
14,O=C(O)c1ccccc1C(=O)O,4.95% (inactive) and -23.6% (inactive)
15,Cc1cc(C)nc(NS(=O)(=O)c2ccc(Nc3c4ccccc4nc4c(C(=O)NCCCN(CCO)CCO)cccc34)cc2)n1,-4.65% (inactive)
